# Records with an inconclusive call do not appear. Activity calls are given as the source filed them. Calls follow the shape of the dose curve; as a rule, active = well fitted inhibition curve with a large enough effect; inconclusive = small, poorly fitted or top-dose-only effect; inactive = no such curve, though single readings can be large or run the other way.
# Target: Coelenterazine h 2-monooxygenase (Renilla reniformis) (UniProt P27652)
# Experiment: qHTS Assay for Inhibitors of Sea Pansy Luciferase from the GSK Published Protein Kinase Inhibitor Set
# Conditions: purified Renilla luciferase, luminescence; series mostly up to 57.5 µM; activity change, negative = inhibition: at the top concentration
# Method in brief: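 qHTS (roughly 60 uM down to 300 pM) against 1 nM Renilla luciferase, substrate coelenterazine h 5 uM, Tris acetate pH 7.5 buffer with NaCl, Tween-20 and BSA. Luminescence measured after an average 2 min incubation.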
# Potency is read from the fitted curve at half-maximal effect.
# Coelenterazine h 2-monooxygenase (Renilla reniformis), sequence (P27652 whole entry, looked up): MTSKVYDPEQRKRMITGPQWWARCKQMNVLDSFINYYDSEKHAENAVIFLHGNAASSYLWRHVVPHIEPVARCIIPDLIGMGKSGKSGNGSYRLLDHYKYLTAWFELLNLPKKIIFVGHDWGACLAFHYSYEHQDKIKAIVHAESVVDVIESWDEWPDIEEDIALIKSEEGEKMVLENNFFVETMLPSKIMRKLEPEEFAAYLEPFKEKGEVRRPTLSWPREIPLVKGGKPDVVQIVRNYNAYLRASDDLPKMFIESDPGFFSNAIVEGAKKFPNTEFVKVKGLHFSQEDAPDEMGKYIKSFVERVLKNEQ
SMILES,"activity change, negative = inhibition",Potency
CN1CCC(C(=O)Nc2n[nH]c3nnc(-c4ccccc4)cc23)CC1,39.3% (inactive),
COc1ccccc1-c1cc(C=C2C(=O)Nc3ncc(Br)cc32)cc(Br)c1O,,8.19 µM (active)
CCc1nccc2c1nc(-c1nonc1N)n2CC,19.1% (inactive),
O=C(OC1CNC(C#Cc2cc3ncnc(Nc4ccc5c(ccn5Cc5cc(F)ccc5F)c4)c3s2)C1)N1CCOCC1 (centres undefined),33.4% (inactive),
CN(c1ccc(NC(=O)Nc2ccc(OC(F)(F)F)cc2)cc1)c1ccnc(Nc2cccc(S(N)(=O)=O)c2)n1,0% (inactive),
CN(c1ccc(NC(=O)NCCN2CCOCC2)cc1)c1ccnc(Nc2ccc(CS(C)(=O)=O)cc2)n1,30.7% (inactive),
CCN(CC)S(=O)(=O)c1ccc(OC)c(Nc2ncc(-c3ccccc3)o2)c1,52.6% (inactive),
CC1=C(C(=O)Nc2cc(Cl)c3[nH]ncc3c2)C(c2ccc(C(F)(F)F)cc2)CC(=O)N1 (centres undefined),14.7% (inactive),
Cc1ccc(NC(=O)c2ccoc2)cc1-c1ccc(C(=O)NCC2CC2)cc1,44.8% (inactive),
COc1cc2ncnc(Nc3ccc(C)c(O)c3)c2cc1OC,28.5% (inactive),
Nc1nccc(-c2c(-c3ccc(F)cc3)ncn2C2CCNCC2)n1,,inactive
N#Cc1cccc(Nc2ncc(-c3ccccc3)o2)c1,33.1% (inactive),
NCc1ccc(-c2nc(-c3ccc(Cl)c(O)c3)c(-c3ccncc3)[nH]2)cc1,13% (inactive),
COc1cccc(Nc2nccc(-c3cnn4ncccc34)n2)c1,51.7% (inactive),
Fc1cccc(COc2ccc(Nc3ncncc3C#Cc3ccccc3)cc2Cl)c1,46.2% (inactive),
c1cc(-c2cnn3nc(N4CCOCC4)ccc23)nc(NC2CC2)n1,24.1% (inactive),
Nc1ccc(C#Cc2cncnc2Nc2ccc(OCc3cccc(F)c3)c(Cl)c2)cc1,12.3% (inactive),
COc1ccc(-c2cc(-c3cn[nH]c3-c3ccccn3)ccn2)cc1,29.3% (inactive),
CCn1cc(-c2ccnc3[nH]ccc23)c(-c2cccc(NC(=O)Nc3ccc(OCc4ccccc4)cc3)c2)n1,36.7% (inactive),
CNC(=O)c1ncccc1Nc1nc(Nc2cc3c(cc2OC)CCCN3C(=O)CN(C)C)nc2[nH]ccc12,73.7% (inactive),

SMILES,"activity change, negative = inhibition",Potency
COC(=O)Nc1nc2ccc(Oc3ccc(NC(=O)Nc4cccc(Cl)c4)cc3)cc2[nH]1,-8.53% (inactive),
CS(=O)(=O)CCNCc1ccc(-c2ccc3ncnc(Nc4ccc(OCc5ccccc5)c(Br)c4)c3c2)o1,19.8% (inactive),
CS(=O)(=O)Nc1ccc(-c2ccc3c(NC(=O)C4CC4)n[nH]c3c2)cc1,25.6% (inactive),
COc1cc2ncn(-c3cc(OCCc4ccccc4)c(C(N)=O)s3)c2cc1OC,13.2% (inactive),
COc1ccc(-c2oc3ncnc(N)c3c2-c2ccc(NC(=O)Nc3cc(C(F)(F)F)ccc3F)cc2)cc1,3.79% (inactive),
CCn1c(-c2nonc2N)nc2cncc(C(=O)NCCNC)c21,39.8% (inactive),
COc1cccc(C=NNc2ncnc3c2cnn3-c2cccc(OC)c2)c1,30.6% (inactive),
c1cnn2ncc(-c3ccnc(Nc4ccc5c(c4)OCCO5)n3)c2c1,61% (inactive),
Fc1cccc(COc2ccc(Nc3ncnc4cc(-c5ccc[nH]5)sc34)cc2Cl)c1,9.53% (inactive),
CC(Oc1cc(-n2cnc3ccc(OCC(O)CO)cc32)sc1C(N)=O)c1ccccc1Cl (centres undefined),27.6% (inactive),
NC(=O)c1cccc(Nc2nccc(Nc3cccc(F)c3)n2)c1,21.5% (inactive),
CC1(C)CC(n2cnc(-c3ccc(F)cc3)c2-c2ccnc(N)n2)CC(C)(C)N1,31.7% (inactive),
N#Cc1ccc(Oc2nccc(-c3c(-c4ccc(F)cc4)ncn3C3CCNCC3)n2)cc1,8.41% (inactive),
NS(=O)(=O)c1ccc(-c2ccc3c(NC(=O)C4CC4)n[nH]c3c2)cc1,20.8% (inactive),
CN1CCC(n2cnc(-c3ccc(F)cc3)c2-c2ccnc(NCCO)n2)CC1,36.2% (inactive),
Nc1nc(-c2ccc(F)cc2)c(-c2ccc3ncccc3n2)s1,21.4% (inactive),
CN(c1ccc(NC(=O)Nc2c(Cl)cccc2Cl)cc1)c1ccnc(Nc2cccc(CS(C)(=O)=O)c2)n1,26.4% (inactive),
O=C1NC(=O)C(c2cccc(Cl)c2)=C1Nc1ccc(Cl)c(C(=O)O)c1,30.4% (inactive),
Nc1nc(-c2cccc(Cl)c2)c(-c2ccc3ncccc3n2)s1,-0.406% (inactive),
